Only a selection was taken, and hits are over-represented in it overall.
IDE exosite inh – displaces the probe from the exo-site of human IDE; 17,000 tested, 6.3% active; P14735; z-score at 20 µM; purified IDE, FL-6b probe fluorescence polarization; stronger effect = lower value; AID 1259349;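 active = z-score of -3 or lower, meaning strong loss of probe binding signal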;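 note: His-tagged human IDE residues 42-1019 made in E. coli with 30 nM FL-6b probe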
Large screens that a line does not name were inactive; ! = not confirmed by another sample.

COc1cccc(C(=O)Nc2ccc3c(c2)C(=O)N(C)[C@@H]2CC[C@@H](CC(=O)N[C@@H](C)c4ccccc4)O[C@H]2CO3)c1	none
Cc1cccc(-c2ccc([C@H]3[C@@H](CO)N4CCCCN(S(=O)(=O)c5ccccc5C)C[C@H]34)cc2)c1	none
CN1C(=O)c2cc(NC(=O)c3cnccn3)ccc2OC[C@H]2O[C@@H](CC(=O)N[C@@H]3CCN(Cc4ccccc4)C3)CC[C@@H]21	IDE exosite inh -7
COc1cccc(-c2ccc([C@H]3[C@@H](CO)N4CCCCN(CC5CC5)C[C@@H]34)cc2)c1	none
Cc1ccccc1-c1ccc([C@H]2[C@@H](CO)N3CCCCN(C(=O)NC4CCCC4)C[C@@H]23)cc1	IDE exosite inh -19
COc1ccccc1-c1ccc([C@H]2[C@@H](C#N)N(C(=O)CN(C)C)[C@H]2CO)cc1	IDE exosite inh -3.7
CC(C)(O)C#Cc1ccc([C@@H]2[C@H]3CN(C(=O)c4ccncc4)CCCCN3[C@H]2CO)cc1	none
CN1C(=O)c2cc(NC(=O)c3ccc(F)c(F)c3)ccc2OC[C@@H]2O[C@@H](CC(=O)N3CCCCC3)CC[C@@H]21	none
COCC(=O)N1CC(=O)N2[C@H](CO)[C@H](c3ccc(C#CC4CCCC4)cc3)[C@H]2C1	none
CCC(=O)N(C)C[C@H]1N[C@@H](CO)[C@H]1c1ccc(-c2cccc(C#N)c2)cc1	none
CC(=O)N1[C@H](CO)[C@@H](c2ccccc2)C12CN(Cc1ccc(Cl)cc1)C2	none
CCCC#Cc1ccc([C@@H]2[C@H](CO)N3CCCCN(CC4CC4)C[C@@H]23)cc1	none
C[C@@H]1CN([C@@H](C)CO)C(=O)c2cc(N(C)C)ccc2O[C@H]1CN(C)Cc1ccc(Oc2ccccc2)cc1	none
C[C@@H]1CCCCO[C@H](CN(C)Cc2ccncc2)[C@H](C)CN([C@@H](C)CO)C(=O)c2cc(NC(=O)Cc3ccccc3)ccc2O1	none
CCN1[C@@H]2Cn3c(ccc(-c4ccccc4OC)c3=O)[C@H]1[C@@H](C(=O)NCc1ccccn1)[C@@H]2CO	none
COc1ccc2c3c([nH]c2c1)[C@H](CO)N(Cc1ccc(Cl)cc1)CC31CCN(Cc2nccs2)CC1	none
CCCNC(=O)N1CC(=O)N2[C@@H](CO)[C@H](c3ccc(C#Cc4ccc(F)cc4)cc3)[C@@H]2C1	none
O=C(NCC[C@H]1CC[C@@H](NS(=O)(=O)c2ccc(F)cc2)[C@@H](CO)O1)c1ccc2c(c1)OCO2	none
O=C(C[C@H]1CC[C@@H](NC(=O)c2cccnc2)[C@@H](CO)O1)NCc1ccc(Cl)c(Cl)c1	none
CCC(=O)N1CCCCN2[C@@H](CO)[C@@H](c3ccc(-c4cccc(C(=O)N(C)C)c4)cc3)[C@@H]2C1	none
O=C(c1ccccc1)N1CC(=O)N2[C@@H](CO)[C@@H](c3ccc(C#Cc4ccccc4)cc3)[C@@H]2C1	IDE exosite inh -9.1
CN(C)CC#Cc1ccc([C@@H]2[C@@H](CO)N3CCCCN(C(=O)Nc4ccc(F)cc4)C[C@H]23)cc1	none
C/C=C/c1ccc(C2[C@H]3CNC[C@@H]2N3C(=O)Nc2ccc(C(F)(F)F)cc2)cc1 (stereo not given in full)	none
COCC(=O)N1CC(=O)N2[C@H](C1)[C@H](c1ccc(-c3cccnc3)cc1)[C@@H]2CO	none
COc1ccc(C#Cc2ccc([C@H]3[C@@H](CO)N4C(=O)CN(C(=O)c5ccccc5)C[C@H]34)cc2)cc1	none
COc1cccc(S(=O)(=O)Nc2ccc3c(c2)C(=O)N(C)[C@H]2CC[C@@H](CC(=O)NCC4CCCCC4)O[C@@H]2CO3)c1	IDE exosite inh -3.2
COCC(=O)N1CC(=O)N2[C@H](CO)[C@@H](c3ccc(C#Cc4cccc(OC)c4)cc3)[C@@H]2C1	IDE exosite inh -4.46
O=C1Nc2ccccc2OCc2cn(nn2)CC[C@H]1Cc1ccc(-c2ccccc2)cc1	none
CN1C(=O)c2cc(NC(=O)c3cccc(F)c3)ccc2OC[C@H]2O[C@H](CC(=O)NCC3CCCCC3)CC[C@H]21	IDE exosite inh -3.2!
CCS(=O)(=O)N(C)C[C@@H]1N[C@H](CO)[C@@H]1c1ccc(-c2ccccc2F)cc1	none
CN(C)CC(=O)N1[C@H](C#N)[C@@H](c2ccc(-c3ccc(C(=O)N(C)C)cc3)cc2)[C@@H]1CO	none
O=S(=O)(c1ccccc1F)N1CCCCN2[C@H](CO)[C@@H](c3ccc(-c4cccnc4)cc3)[C@H]2C1	none
COCC(=O)N1CC(=O)N2[C@H](C1)[C@H](c1ccc(C#CC3CCCC3)cc1)[C@@H]2CO	none
Cc1cccc(-c2ccc([C@@H]3[C@@H](CO)N4CCCCN(S(=O)(=O)c5ccccc5F)C[C@H]34)cc2)c1	none
COc1cccc(C(=O)Nc2ccc3c(c2)C(=O)N(C)[C@@H]2CC[C@H](CC(=O)N[C@@H](C)c4ccccc4)O[C@H]2CO3)c1	none
COCC(=O)N1CC(=O)N2[C@@H](CO)[C@H](c3ccc(C#Cc4cccc(OC)c4)cc3)[C@@H]2C1	IDE exosite inh -4.95
Cc1ccccc1-c1ccc([C@H]2[C@H]3CN(CC4CCOCC4)CCCCN3[C@H]2CO)cc1	IDE exosite inh -6.9
C[C@@H]1CCCCO[C@H](CN(C)Cc2ccc(C(=O)O)cc2)[C@@H](C)CN([C@@H](C)CO)C(=O)c2cc(N(C)C)ccc2O1	none
COc1ccccc1-c1ccc([C@H]2[C@H]3CN(C(=O)CN4CCOCC4)CCCCN3[C@H]2CO)cc1	none
COCC(=O)N1CC(=O)N2[C@H](CO)[C@H](c3ccc(C#CC4CCCCC4)cc3)[C@@H]2C1	none
O=S(=O)(c1ccccc1F)N1CCCCN2[C@H](CO)[C@H](c3ccc(-c4cccnc4)cc3)[C@@H]2C1	none
Cc1cccc(-c2ccc([C@H]3[C@H](CO)N4CCCCN(CCC(F)(F)F)C[C@@H]34)cc2)c1	none
C/C=C/c1ccc([C@H]2[C@@H](CO)N3C(=O)CN(C(=O)Nc4ccc(OC)cc4)C[C@@H]23)cc1	none
CN(C)CC#Cc1ccc([C@H]2[C@@H](CO)N3C(=O)CN(C(=O)c4cccnc4)C[C@H]23)cc1	none
CO[C@H](CN(C)Cc1ccc(-c2ccccn2)cc1)[C@H](C)CN(C(=O)Nc1ccc(F)cc1)[C@H](C)CO	none
CN(C)CC#Cc1ccc([C@@H]2[C@@H](CO)N3CCCCN(C(=O)C4CCC4)C[C@@H]23)cc1	none
O=C1CCCc2cnnn2COC[C@H](Cc2ccccc2)N1	none
O=C1CNC[C@@H]2[C@H](c3ccc(C#CC4CCCC4)cc3)[C@@H](CO)N12	none
CO[C@H]1CN(C)C(=O)c2ccc(NC(=O)Nc3cc(F)ccc3F)cc2OC[C@H](C)N(C(=O)c2ccccn2)C[C@@H]1C	none
Cc1cccc(-c2ccc([C@H]3[C@@H](CO)N4CCCCN(Cc5ccncc5)C[C@H]34)cc2)c1	IDE exosite inh -5.92
Cc1cccc(-c2ccc([C@@H]3[C@H](CO)N4CCCCN(S(=O)(=O)c5ccccc5C)C[C@@H]34)cc2)c1	IDE exosite inh -10.8
COc1ccc(S(=O)(=O)N2C[C@@H](O)COC[C@@H]3O[C@H](CC(=O)N[C@@H]4CCN(Cc5ccccc5)C4)CC[C@H]32)cc1	none
CO[C@@H](CN(C)C(=O)c1cc(Cl)cc(Cl)c1)[C@@H](C)CN(C(=O)Nc1ccc(F)cc1)[C@@H](C)CO	none
O=C(Nc1ccccc1F)N1CC(=O)N2[C@H](C1)[C@H](c1ccc(C#Cc3ccccc3)cc1)[C@@H]2CO	IDE exosite inh -4.1
